# Measurements published in PubChem BioAssay (NCATS).
# Records with an inconclusive call do not appear. A number with no mark means an inactive call. Activity calls are given as the source filed them. Calls follow the shape of the dose curve; as a rule, active = well fitted inhibition curve with a large enough effect; inconclusive = small, poorly fitted or top-dose-only effect; inactive = flat fitted curve, though single readings scatter.
# System: HACAT
# Experiment: qHTS assay to identify novel small-molecules to repurpose for Merkel cell carcinoma treatment (AID 1296009); also: nearly all actives have a fitted effect of over 60% in size
# Details: MCC and control cell lines, CellTiter-Glo viability, 72 h; at 44.8 µM (top of the series) unless noted
# Procedure, shortened: (§1)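 Cell viability measured by CellTiter-Glo following 72 hr compound treatment at 37 degree celsius, with NPC and MIPE libraries tested in 8- and 11-point concentration series.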
# % is scaled to controls: 0 for no effect and ±100 for the full control effect; potency is read from the fitted curve at half-maximal effect.
row,SMILES,outcome
1,CC#C[C@]1(O)CC[C@H]2[C@@H]3C[C@H](C)C4=CC(=O)CC[C@]4(C)[C@H]3CC[C@@]21C,inactive
2,C[C@]12Cc3nonc3C[C@@H]1CC[C@@H]1[C@@H]2CC[C@@]2(C)[C@H]1CC[C@]2(C)O,inactive
3,C#C[C@]1(O)CC[C@H]2[C@@H]3CCC4=CC(=O)CCC4=C3C=C[C@@]21CC,inactive
4,O=C(CCl)c1ccc(Cl)cc1Cl,inactive

# System: MCC-13
# Experiment: as above
# Details: MCC and control cell lines, CellTiter-Glo viability, 72 h; series mostly up to 46 µM; activity change, negative = cytotoxicity: at the top concentration
# Procedure, shortened: as §1
SMILES,"activity change, negative = cytotoxicity",Potency
CC#C[C@]1(O)CC[C@H]2[C@@H]3C[C@H](C)C4=CC(=O)CC[C@]4(C)[C@H]3CC[C@@]21C,-5.44%,–
C[C@]12Cc3nonc3C[C@@H]1CC[C@@H]1[C@@H]2CC[C@@]2(C)[C@H]1CC[C@]2(C)O,-8.16%,–
C#C[C@]1(O)CC[C@H]2[C@@H]3CCC4=CC(=O)CCC4=C3C=C[C@@]21CC,-18.8%,–
O=C1NCN(c2ccccc2)C12CCN(CCCOc1ccc(F)cc1)CC2,-24.9%,–
O=C(CCl)c1ccc(Cl)cc1Cl,-23.9%,–
COc1ccc2c3c1O[C@H]1[C@@H](O)C=C[C@H]4[C@@H](C2)N(C)CC[C@@]341,–,23.8 µM (active)

# System: MCC-26
# Experiment: as above
# Details: MCC and control cell lines, CellTiter-Glo viability, 72 h; series mostly up to 46 µM; activity change, negative = cytotoxicity: at the top concentration
# Procedure, shortened: as §1
row,SMILES,"activity change, negative = cytotoxicity"
1,CC#C[C@]1(O)CC[C@H]2[C@@H]3C[C@H](C)C4=CC(=O)CC[C@]4(C)[C@H]3CC[C@@]21C,7.54%
2,C[C@]12Cc3nonc3C[C@@H]1CC[C@@H]1[C@@H]2CC[C@@]2(C)[C@H]1CC[C@]2(C)O,-6.76%
3,CN1C(=O)CN=C(c2ccccc2)c2cc(Cl)ccc21,-14.2%
4,C#C[C@]1(O)CC[C@H]2[C@@H]3CCC4=CC(=O)CCC4=C3C=C[C@@]21CC,-1.44%
5,O=C(CCl)c1ccc(Cl)cc1Cl,-13.7%

# System: MKL-1
# Experiment: as above
# Details: MCC and control cell lines, CellTiter-Glo viability, 72 h; series mostly up to 46 µM; activity change, negative = cytotoxicity: at the top concentration
# Procedure, shortened: as §1
SMILES,"activity change, negative = cytotoxicity",Potency
CC#C[C@]1(O)CC[C@H]2[C@@H]3C[C@H](C)C4=CC(=O)CC[C@]4(C)[C@H]3CC[C@@]21C,-15%,–
CN1C(=O)CN=C(c2ccccc2)c2cc(Cl)ccc21,-3.78%,–
C#C[C@]1(O)CC[C@H]2[C@@H]3CCC4=CC(=O)CCC4=C3C=C[C@@]21CC,-26.9%,–
O=C1NCN(c2ccccc2)C12CCN(CCCOc1ccc(F)cc1)CC2,6.04%,–
COc1ccc2c3c1O[C@H]1[C@@H](O)C=C[C@H]4[C@@H](C2)N(C)CC[C@@]341,–,10.7 µM (active)

# System: MKL-2
# Experiment: as above
# Details: MCC and control cell lines, CellTiter-Glo viability, 72 h; series mostly up to 46 µM; activity change, negative = cytotoxicity: at the top concentration
# Procedure, shortened: as §1
SMILES,Potency,"activity change, negative = cytotoxicity"
Clc1ccc(CSC(Cn2ccnc2)c2ccc(Cl)cc2Cl)cc1 (centres undefined),13.3 µM (active),–
CN1C(=O)CN=C(c2ccccc2)c2cc(Cl)ccc21,–,-4.51%
O=C1NCN(c2ccccc2)C12CCN(CCCOc1ccc(F)cc1)CC2,–,11.1%
COc1ccc2c3c1O[C@H]1[C@@H](O)C=C[C@H]4[C@@H](C2)N(C)CC[C@@]341,2.12 µM (active),–

# System: UISO
# Experiment: as above
# Details: MCC and control cell lines, CellTiter-Glo viability, 72 h; series mostly up to 46 µM; activity change, negative = cytotoxicity: at the top concentration
# Procedure, shortened: as §1
SMILES,"activity change, negative = cytotoxicity",Potency
CC#C[C@]1(O)CC[C@H]2[C@@H]3C[C@H](C)C4=CC(=O)CC[C@]4(C)[C@H]3CC[C@@]21C,-8.81%,–
Clc1ccc(CSC(Cn2ccnc2)c2ccc(Cl)cc2Cl)cc1 (centres undefined),–,26.6 µM (active)
CN1C(=O)CN=C(c2ccccc2)c2cc(Cl)ccc21,-15.6%,–
O=C1NCN(c2ccccc2)C12CCN(CCCOc1ccc(F)cc1)CC2,-8.63%,–
O=C(CCl)c1ccc(Cl)cc1Cl,-0.332%,–
COc1ccc2c3c1O[C@H]1[C@@H](O)C=C[C@H]4[C@@H](C2)N(C)CC[C@@]341,–,15 µM (active)

# System: WaGa
# Experiment: as above
# Details: MCC and control cell lines, CellTiter-Glo viability, 72 h; series mostly up to 46 µM; activity change, negative = cytotoxicity: at the top concentration
# Procedure, shortened: as §1
SMILES,Potency,"activity change, negative = cytotoxicity"
C[C@]12Cc3nonc3C[C@@H]1CC[C@@H]1[C@@H]2CC[C@@]2(C)[C@H]1CC[C@]2(C)O,18.8 µM (active),–
CN1C(=O)CN=C(c2ccccc2)c2cc(Cl)ccc21,–,-18.1%
O=C1NCN(c2ccccc2)C12CCN(CCCOc1ccc(F)cc1)CC2,–,5.71%
COc1ccc2c3c1O[C@H]1[C@@H](O)C=C[C@H]4[C@@H](C2)N(C)CC[C@@]341,5.34 µM (active),–
